Assay in all cases: PBM; 200 nM protein, PBS
Holding throughout (conditions): dsDNA, one strand shown

The target in experiment [1] is SHOX (Homo sapiens, UniProt O15266 103-189).
The target of experiment [2] is T1, PAX4 (Homo sapiens, UniProt O43316 9-242, R200K).
T1 sequence: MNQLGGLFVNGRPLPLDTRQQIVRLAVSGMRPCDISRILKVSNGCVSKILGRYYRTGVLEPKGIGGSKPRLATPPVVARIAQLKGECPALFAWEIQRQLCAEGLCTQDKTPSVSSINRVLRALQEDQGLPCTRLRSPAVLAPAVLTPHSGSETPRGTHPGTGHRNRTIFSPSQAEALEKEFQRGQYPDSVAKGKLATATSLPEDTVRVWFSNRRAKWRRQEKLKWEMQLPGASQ

Experiment [3] addresses T2, PAX4 (Homo sapiens, UniProt O43316 9-242).
T2 sequence: T1 sequence with K192R

Experiment [4] addresses T3, PAX4 (Homo sapiens, UniProt O43316 9-242, R200Q).
T3 sequence: T1 sequence with K192Q

The target of the next experiment is PITX2 (Homo sapiens, UniProt Q99697 72-157).
The target of experiment [5] is SHOX (Homo sapiens, UniProt O15266 103-189, R173C).
Sequence of SHOX (Homo sapiens, UniProt O15266 103-189, R173C) (O15266 103-189 R173C): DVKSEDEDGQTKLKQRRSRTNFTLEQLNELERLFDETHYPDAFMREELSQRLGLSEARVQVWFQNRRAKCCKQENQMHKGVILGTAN
Experiment [6] addresses T4, PAX4 (Homo sapiens, UniProt O43316 9-242, F177V).
T4 sequence: T1 sequence with F169V, K192R

Experiment [7] has as its target T5, PAX4 (Homo sapiens, UniProt O43316 9-242, F177Y).
T5 sequence: T1 sequence with F169Y, K192R

In experiment [8] the target is T6, PAX4 (Homo sapiens, UniProt O43316 9-242, R227W).
T6 sequence: T1 sequence with K192R, R219W

Experiment [9] addresses HOXA2 (Homo sapiens, UniProt O43364 129-215, R185T).
In experiment [10] the target is HOXA2 (Homo sapiens, UniProt O43364 129-215, R185K).
Sequence of HOXA2 (Homo sapiens, UniProt O43364 129-215, R185K) (O43364 129-215 R185K): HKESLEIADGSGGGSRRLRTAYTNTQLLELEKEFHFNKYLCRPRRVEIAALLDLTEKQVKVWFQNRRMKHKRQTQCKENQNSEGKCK
Experiment [11] concerns the target HOXA2 (Homo sapiens, UniProt O43364 129-215, Y150S).
Experiment [12] addresses HOXA2 (Homo sapiens, UniProt O43364 129-215).
Experiment [13] concerns the target HOXC9 (Homo sapiens, UniProt P31274 178-260, K195R).
Experiment [14] has as its target HOXC9 (Homo sapiens, UniProt P31274 178-260).
The target of experiment [15] is HOXC9 (Homo sapiens, UniProt P31274 178-260, R193K).
Sequence of HOXC9 (Homo sapiens, UniProt P31274 178-260, R193K) (P31274 178-260 R193K): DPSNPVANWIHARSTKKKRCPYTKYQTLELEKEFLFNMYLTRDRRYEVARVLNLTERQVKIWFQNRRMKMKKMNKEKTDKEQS
Experiment [16] addresses HOXC9 (Homo sapiens, UniProt P31274 178-260, R222W).
Experiment [17] deals with ALX3 (Homo sapiens, UniProt O95076 139-225, N203Q).
Sequence of ALX3 (Homo sapiens, UniProt O95076 139-225, N203Q) (O95076 139-225 N203Q): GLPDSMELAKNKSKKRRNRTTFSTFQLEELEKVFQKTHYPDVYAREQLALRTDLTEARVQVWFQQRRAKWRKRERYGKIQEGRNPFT
Experiment [18] concerns the target ALX3 (Homo sapiens, UniProt O95076 139-225).
Experiment [19] addresses ALX3 (Homo sapiens, UniProt O95076 139-225, L168Q).
The target of experiment [20] is ALX3 (Homo sapiens, UniProt O95076 139-225, L168V).
Sequence of ALX3 (Homo sapiens, UniProt O95076 139-225, L168V) (O95076 139-225 L168V): as the sequence (O95076 139-225 N203Q) above, with L30V, Q65N counted along it
In experiment [21] the target is ALX3 (Homo sapiens, UniProt O95076 139-225, N203S).
Sequence of ALX3 (Homo sapiens, UniProt O95076 139-225, N203S) (O95076 139-225 N203S): as the sequence (O95076 139-225 N203Q) above, with Q65S counted along it

Changes are numbered by the printed parent chain.

Sequence of SHOX (Homo sapiens, UniProt O15266 103-189) (O15266 103-189): as the sequence (O15266 103-189 R173C) above, with C71R counted along it
Sequence of ALX3 (Homo sapiens, UniProt O95076 139-225, L168Q) (O95076 139-225 L168Q): as the sequence (O95076 139-225 N203Q) above, with L30Q, Q65N counted along it
Sequence of HOXA2 (Homo sapiens, UniProt O43364 129-215) (O43364 129-215): as the sequence (O43364 129-215 R185K) above, with K57R counted along it
Sequence of ALX3 (Homo sapiens, UniProt O95076 139-225) (O95076 139-225): as the sequence (O95076 139-225 N203Q) above, with Q65N counted along it
Sequence of HOXA2 (Homo sapiens, UniProt O43364 129-215, R185T) (O43364 129-215 R185T): as the sequence (O43364 129-215 R185K) above, with K57T counted along it
Sequence of HOXA2 (Homo sapiens, UniProt O43364 129-215, Y150S) (O43364 129-215 Y150S): as the sequence (O43364 129-215 R185K) above, with Y22S, K57R counted along it
Sequence of HOXC9 (Homo sapiens, UniProt P31274 178-260, R222W) (P31274 178-260 R222W): as the sequence (P31274 178-260 R193K) above, with K16R, R45W counted along it
Sequence of HOXC9 (Homo sapiens, UniProt P31274 178-260) (P31274 178-260): as the sequence (P31274 178-260 R193K) above, with K16R counted along it
Sequence of HOXC9 (Homo sapiens, UniProt P31274 178-260, K195R) (P31274 178-260 K195R): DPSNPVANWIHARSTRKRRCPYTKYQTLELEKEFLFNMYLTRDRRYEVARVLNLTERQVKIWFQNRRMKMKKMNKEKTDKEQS

For CAGCGCAG, the binding signal was 7.11 upbm affinity estimate (log intensity, higher = more binding, comparable within an allelic series) in the experiment with SHOX [1]; 9.32 upbm affinity estimate (log intensity, higher = more binding, comparable within an allelic series) with PAX4 [2]; 9.29 upbm affinity estimate (log intensity, higher = more binding, comparable within an allelic series) in the experiment with PAX4 [3]; 9.39 upbm affinity estimate (log intensity, higher = more binding, comparable within an allelic series) with PAX4 [4]; 8.17 upbm affinity estimate (log intensity, higher = more binding, comparable within an allelic series) with PITX2; 7.22 upbm affinity estimate (log intensity, higher = more binding, comparable within an allelic series) in the experiment with SHOX [5]. Besides, the binding signal with PAX4 [6] was 9.38 upbm affinity estimate (log intensity, higher = more binding, comparable within an allelic series); with PAX4 [7], 9.36 upbm affinity estimate (log intensity, higher = more binding, comparable within an allelic series); with PAX4 [8], 9.48 upbm affinity estimate (log intensity, higher = more binding, comparable within an allelic series).
Turning to CCTTGCCC, the binding signal in the experiment with SHOX [1] is 7.09 upbm affinity estimate (log intensity, higher = more binding, comparable within an allelic series); with HOXA2 [9], 7.28 upbm affinity estimate (log intensity, higher = more binding, comparable within an allelic series); with SHOX [5], 7.14 upbm affinity estimate (log intensity, higher = more binding, comparable within an allelic series); with HOXA2 [10] it was 10.4 upbm affinity estimate (log intensity, higher = more binding, comparable within an allelic series); with HOXA2 [11], 10.4 upbm affinity estimate (log intensity, higher = more binding, comparable within an allelic series); with HOXA2 [12], 7.27 upbm affinity estimate (log intensity, higher = more binding, comparable within an allelic series).
Turning to CGCAGTGC, the binding signal with SHOX [1] was 7.16 upbm affinity estimate (log intensity, higher = more binding, comparable within an allelic series); in the experiment with HOXC9 [13], 9.74 upbm affinity estimate (log intensity, higher = more binding, comparable within an allelic series); with HOXC9 [14], 9.67 upbm affinity estimate (log intensity, higher = more binding, comparable within an allelic series); with SHOX [5], 7.23 upbm affinity estimate (log intensity, higher = more binding, comparable within an allelic series); with HOXC9 [15], 9.78 upbm affinity estimate (log intensity, higher = more binding, comparable within an allelic series); in the experiment with HOXC9 [16] it was 9.73 upbm affinity estimate (log intensity, higher = more binding, comparable within an allelic series).
In the case of CGCCGGCG, the binding signal with SHOX [1] is 7.07 upbm affinity estimate (log intensity, higher = more binding, comparable within an allelic series); with HOXA2 [9], 7.18 upbm affinity estimate (log intensity, higher = more binding, comparable within an allelic series); with ALX3 [17], 7.92 upbm affinity estimate (log intensity, higher = more binding, comparable within an allelic series); with SHOX [5] it was 7.15 upbm affinity estimate (log intensity, higher = more binding, comparable within an allelic series); with HOXA2 [10], 10.2 upbm affinity estimate (log intensity, higher = more binding, comparable within an allelic series); in the experiment with ALX3 [18] it was 7.79 upbm affinity estimate (log intensity, higher = more binding, comparable within an allelic series). For the same sequence, the binding signal was 7.73 upbm affinity estimate (log intensity, higher = more binding, comparable within an allelic series) with ALX3 [19]; 7.68 upbm affinity estimate (log intensity, higher = more binding, comparable within an allelic series) with ALX3 [20]; 10.3 upbm affinity estimate (log intensity, higher = more binding, comparable within an allelic series) with HOXA2 [11]; 8.03 upbm affinity estimate (log intensity, higher = more binding, comparable within an allelic series) in the experiment with ALX3 [21]; 7.22 upbm affinity estimate (log intensity, higher = more binding, comparable within an allelic series) in the experiment with HOXA2 [12].
As for CGCCGAGC, the binding signal with SHOX [1] is 7.14 upbm affinity estimate (log intensity, higher = more binding, comparable within an allelic series); in the experiment with PAX4 [2] it was 9.36 upbm affinity estimate (log intensity, higher = more binding, comparable within an allelic series); in the experiment with PAX4 [3], 9.47 upbm affinity estimate (log intensity, higher = more binding, comparable within an allelic series); with ALX3 [17], 7.72 upbm affinity estimate (log intensity, higher = more binding, comparable within an allelic series); with PAX4 [4] it was 9.48 upbm affinity estimate (log intensity, higher = more binding, comparable within an allelic series); with SHOX [5], 7.23 upbm affinity estimate (log intensity, higher = more binding, comparable within an allelic series). For the same sequence, the binding signal is 9.31 upbm affinity estimate (log intensity, higher = more binding, comparable within an allelic series) with PAX4 [6]; 7.76 upbm affinity estimate (log intensity, higher = more binding, comparable within an allelic series) in the experiment with ALX3 [18]; 9.32 upbm affinity estimate (log intensity, higher = more binding, comparable within an allelic series) with PAX4 [7]; 7.81 upbm affinity estimate (log intensity, higher = more binding, comparable within an allelic series) with ALX3 [19]; 7.74 upbm affinity estimate (log intensity, higher = more binding, comparable within an allelic series) in the experiment with ALX3 [20]; 9.41 upbm affinity estimate (log intensity, higher = more binding, comparable within an allelic series) in the experiment with PAX4 [8]. Moreover, in the experiment with ALX3 [21], the binding signal was 7.79 upbm affinity estimate (log intensity, higher = more binding, comparable within an allelic series).

For the origin of these results see paper PMC11006913.
